# Shown are actives, neighbours in structure and some others; about 2.5% of the full set was active somewhere.
# Cruzain Triton – inhibitors of Trypanosoma cruzi cruzain with detergent; Potency, µM, without a hit: max response, negative = inhibition, hits mostly inhibitors; 0.43% of 200,000 active; AID 1478; purified cruzain, Z-FR-AMC fluorescence, 0.01% Triton;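 also: plate controls were neutral wells for no effect and buffer without enzyme for full effect; nearly all actives have a fitted effect of over 40% in size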
# Target sequence (P25779 123-467 limits assumed): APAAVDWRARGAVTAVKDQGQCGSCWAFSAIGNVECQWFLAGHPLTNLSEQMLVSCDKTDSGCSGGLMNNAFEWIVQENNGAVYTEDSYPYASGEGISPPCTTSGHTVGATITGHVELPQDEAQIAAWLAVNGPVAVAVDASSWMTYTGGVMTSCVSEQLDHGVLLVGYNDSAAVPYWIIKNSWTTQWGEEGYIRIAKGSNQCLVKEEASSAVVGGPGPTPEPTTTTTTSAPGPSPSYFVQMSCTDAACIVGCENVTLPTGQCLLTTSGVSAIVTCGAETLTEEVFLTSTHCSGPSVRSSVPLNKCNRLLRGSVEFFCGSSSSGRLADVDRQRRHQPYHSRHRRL
#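 Cruzain (1.5 nM) preincubated 15 min at RT with compound in 100 mM sodium acetate pH 5.5, 5 mM DTT, 0.01% Triton X-100. Reaction started with 2 uM Z-FR-AMC; AMC fluorescence (ex 360/em 450 nm) change over 60 s gave rate.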
# Cruzain inh noDet – inhibitors of Trypanosoma cruzi cruzain without detergent. purified cruzain, Z-FR-AMC fluorescence, no detergent. AID 1476. 2.3% of 200,000 active. Potency, µM, for the others: max response, negative = inhibition, actives largely listed as inhibitors;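 also: plate controls were enzyme without inhibitor for no effect and buffer without enzyme for full effect; nearly all actives have a fitted effect of over 40% in size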
#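 Purified cruzain at 1.5 nM, pre-incubated 15 min with compound at room temperature in 100 mM sodium acetate pH 5.5, 5 mM DTT, 0.00005% Triton X-100. Reaction started with 2 uM Z-FR-AMC; AMC fluorescence increase over 60 s gives rate.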
# The depositor's hits bear a star; u = inconclusive. Calls follow the shape of the dose curve; as a rule, active = well fitted curve in the direction sought with a large enough effect; inconclusive = small, poorly fitted or top-dose-only effect, or another doubt; inactive = no such curve, though single readings can be large; an effect the other way counts as inactive or inconclusive. Potency is read from the fitted curve at half-maximal effect.
SMILES,Cruzain Triton,Cruzain inh noDet
Cc1ccc(CN2CCC(CNc3ncnc4onc(-c5ccc(F)cc5)c34)CC2)cc1,-0.8%,2.0%
CCC(CC)c1nnc(NC(=O)c2ccc(S(=O)(=O)N3CCc4ccccc4C3)cc2)s1,-4.1%,u
Cc1ccc(S(=O)(=O)c2c(Nc3cc(C)ccc3C)sc(C(=O)c3ccc4c(c3)OCO4)c2N)cc1,9.2%,-27.0%
COc1cccc(Cn2c(=O)c(CCc3ccccc3)nc3cnc(N4CCOCC4)nc32)c1,-4.0%,-5.6%
COc1ccc(-n2nc(C(=O)c3cccs3)cc(-c3nc4ccccc4[nH]3)c2=N)cc1,-11.5%,3.3%
CC/C(=N/Nc1ccccc1Cl)c1cnnc(-c2ccccc2)n1,-5.1%,-16.2%
Cc1cc(NC(=O)c2ccc(Cl)c(Cl)c2)ccc1-c1cc2ccccc2oc1=O,1.9%,17.4%
CCOC(=O)C(CCc1ccccc1)NC(C)C(=O)N1CCCC1C(=O)O (stereo not drawn),-2.6%,3.4%
CCc1c(O)c2c(c(O)c1C(C)=O)C(=O)c1c(cc(O)c(C(=O)O)c1C(=O)O)C2=O,-6.0%,-5.9%
Cc1nc(Nc2cccc(C(F)(F)F)c2)nc2c1C(=O)CC(C)C2 (stereo not drawn),4.7%,15.8µM*
Cc1cc(C(F)(F)F)c(C#N)c(SCC(=O)Nc2nc3cc(Br)ccc3s2)n1,-9.2%,20µM*
O=[N+]([O-])c1cccc(/C=N/Nc2nnc(-c3ccccc3)c(-c3ccccc3)n2)c1,-5.4%,7.94µM*
Cc1cc(-c2csc(N)n2)c(C)n1CCc1ccccc1,-4.0%,3.98µM*
CC(C)C1N=C2c3ccccc3N=C(SCC(=O)NCc3ccccc3Cl)N2C1=O (stereo not drawn),-6.8%,-21.9%
O=[N+]([O-])c1cccc(/C=C/c2nc(C=Nc3ccccc3)c(O)o2)c1,0.4%,12.6µM*
O=C1/C(=C/c2cccnc2)SC(=S)N1c1ccccc1,-6.9%,9.9%
CCCC(CCC)C(=O)Nc1cccc(-c2nc3cccnc3s2)c1C,-1.4%,-7.4%
CCOC(=O)Cc1ccc(NC(=O)N2CC(CC)Oc3ccccc32)cc1 (stereo not drawn),-1.9%,24.4%
COc1ccc(CN2C(=O)Cc3c2nc(N)c2c(N)nc(N4CCCCC4)c(C#N)c32)cc1,-9.4%,6.31µM*
COc1cc(OC)cc(C(=O)N2CCN(C(=O)COc3ccccc3)CC2)c1,-1.3%,6.8%
Cc1ccc(-c2nc(N3CCN(c4ccccc4Cl)CC3)c3ccccc3n2)cc1,-0.7%,-4.6%
C/C(=N/NS(=O)(=O)c1ccc(C)cc1)c1cccc(NC(=O)c2cccc(Cl)c2)c1,-3.9%,-20.7%
Cc1snc2sc(C(=O)c3ccc(Br)cc3)c(N)c12,20µM*,15.8µM*
Cc1ccsc1CN(C(=O)c1oc2cc(Br)ccc2c1C)C1CCS(=O)(=O)C1 (stereo not drawn),-6.6%,13.7%
CCOC(=O)c1c(-c2ccc(C)cc2)csc1NC(=O)c1cc(=O)c2cc(C)cc(C)c2o1,2.4%,4.9%
O=C1NCCN1Cc1cccc(Cl)c1,-0.1%,12.6µM*
O=C(Nc1ccc(Cl)cc1)Nc1nnc(CSCc2ccccc2Cl)s1,-1.3%,6.31µM*
OC[C@@H]1[C@@H](c2ccc(F)cc2)C(c2cccc(Cl)c2)=NN1c1ccccc1,-0.4%,31.6µM*

# Screening results as filed in PubChem BioAssay.
